Assay results reported in the supplement of paper PMC10338343.
± gives the standard deviation. Whole data set: some 8,200 sequences, median “pre-steady-state target cleavage rate” near 0.024, cut for the highest 2% near 1.3. The entries come from a sample that favours the highest values as a whole.

Test system: MIWI (PIWIL1) piRISC loaded with L1MC piRNA (30 nt)
Experiment: pre-steady-state target cleavage rate (min^-1); MIWI and MILI are mouse PIWI proteins and EfPiwi is from a freshwater sponge; tags in brackets are library labels; higher = faster piRNA-guided slicing of the target
Conditions: guide: L1MC piRNA 5'p-UAACUAAAUACUAUGCAAGCUGUAGGUCCU
Experimental: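 Cleave-'n-Seq: a library of target RNAs (target site embedded in constant flanks, ACAGCATTCCGCGTTAGTGATATCCG... 5' flank; DNA-blocked outside the site) at 0.1 nM was incubated with 1 nM active mouse MILI or MIWI piRISC (synthetic 5'-monophosphorylated piRNA guide) with or without 500 nM mouse GTSF1 at 33 °C for 1 min to 16 h. Uncleaved targets were sequenced and normalised to non-target controls, and the pooled three trials were fitted to a burst-and-steady-state model to give the pre-steady-state cleavage rate (min^-1; k3 is constrained to at most 1e-4). Sequence is the target site only; target names encode pairing extent (gX:gY) and contiguous / 1-mismatch / 2-mismatch / bulge geometry. Fits with R² ≤ 0 are excluded.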

[1] = auxiliary factor: 500 nM mouse GTSF1
[2] = auxiliary factor: none (no GTSF1)

Sequence	pre-steady-state target cleavage rate [1]	pre-steady-state target cleavage rate [2]
UCCUGGUUCAGCAUGCAUAGUAUUUAGUUA	0.93 ± 0.036	0.0172 ± 0.0043
UCCUGGAACAGCUUGCAUAUAUUUAGUUA	0.0784 ± 0.011	0.0034 ± 0.0028
AGGACCUACGGCUUGCAUAGUAUUUAGUUA	1.27 ± 0.077	0.0872 ± 0.017
UCCUGGAUGUCCUUGCAUAGUAGUUAGUUA	0.00603 ± 0.0046	0.00268 ± 0.0023
UGGACCUACAGCAUUGCAUAGUAUUUAGUUA	1.27 ± 0.11	0.0665 ± 0.014
UGGACCUACAGCUUGCUAUAGUAUUUAGUUA	0.0205 ± 0.0066	–
UCCUGGAUCAGCUUGCAUAGUAAUUAGAUA	0.216 ± 0.036	0.0126 ± 0.0029
UCCUGGAACAGCUUCAUAGUAUUUAGUUA	0.95 ± 0.051	0.00772 ± 0.0027
UGGAACCUACAGCUUGCAUAGUAUUUAGUUA	1.41 ± 0.1	0.0747 ± 0.016
AGCUGCUACAGCUUGCAUAGUAUUUAGUUA	1.49 ± 0.07	0.0697 ± 0.012
UGGACCUACAGCUUGCAUAGUAUUUAGUUA [g2:g29:cont:t1A]	1.61 ± 0.09	0.0718 ± 0.013
UCCACUUACAGCUUGCAUAGUAUUUAGUUA	1.17 ± 0.034	0.0668 ± 0.0094
UGGACCUACAGCUUGCGUAGUAUUUAGUUA	1.79 ± 0.11	0.0538 ± 0.01
UCCUGCUACAGCUUGGAUAGUAUUUAGUUA	1.29 ± 0.12	0.0507 ± 0.0096
UCGACGUACACCUUGCAUAGUAUUUAGUUA	1.23 ± 0.026	0.0575 ± 0.0089
AGCACCUACAGCUUGGAUAGUAUUUAGUUA	0.99 ± 0.049	0.0433 ± 0.0065
UGGACCUACAGCUUGCAAAGUAUUUAGUUA	1.36 ± 0.058	0.0474 ± 0.0097
UCCUGGAUCAGCUUGCAUAGUCUUUAGUUA	0.841 ± 0.035	0.0552 ± 0.012
UCCUGCUACAGCUUGGUAAGUAUUUAGUUA	0.0624 ± 0.011	–
UGGACCUACAGCUUGCAUAGUAUUUAUUA	0.126 ± 0.015	0.00594 ± 0.0034
UCCUGCUACAGCUUGCAUAGUAUUUUCAUA	0.295 ± 0.055	–

Sequence	pre-steady-state target cleavage rate [1]	pre-steady-state target cleavage rate [2]
AGGUCCUACAGCUUGCAUAGUAUUUAGUAA	0.77 ± 0.055	0.0647 ± 0.012
AGGACCUCAGCUUGCAUAGUAUUUAGUUA	1.34 ± 0.077	0.0984 ± 0.019
UCGACCUACAGCUUGCAUAGUAAUAAGUUA	0.444 ± 0.047	–
UCCUGGAUGUGCUUGCAUAGUAUUUAUUA	0.0179 ± 0.0058	–
UCGACCUACAGCUUCAUAGUAUUUAGUUA	1.14 ± 0.042	0.0128 ± 0.0025
UGGUCCUACAGCUUGCAUAGUAUUUUGUUA	0.679 ± 0.03	0.0592 ± 0.011
UCGACCUACAGCUUGCAUAGUAUUAACAAA	0.401 ± 0.044	–
UCCUCCUUCAGCUUGCAUAGUAUUUAGUAA	0.717 ± 0.04	0.0202 ± 0.0041
UCCUGGAUGUCCUUGCAUAGUAUUUAGUCA	0.0473 ± 0.011	0.00568 ± 0.0021
UCCACCAACAGCUUGCAUAGUAUUUAGUUA	1.06 ± 0.037	0.0618 ± 0.011
UCGACCAACAGCUUGCAUAGUAAUUAGUUA	0.972 ± 0.041	0.0305 ± 0.0074
UCCUCCUACACCUUCCAUAGUAUUUAGUUA	0.0661 ± 0.024	–
UCCUCCUACUGCUUGGAUAGUAUUUAGUUA	1.21 ± 0.04	0.0517 ± 0.0073
UGGACCUACAGCUAUGCAUAGUAUUUAGUUA	1.24 ± 0.11	0.0371 ± 0.0083
UCCACCUUACAGCUUGCAUAGUAUUUAGUUA	1.03 ± 0.043	0.0654 ± 0.013
UCCUCCUACAGCUUGCAAAGUAUUUACAAA	0.267 ± 0.036	0.00344 ± 0.0031
UCCACCUACAGCUUGCAUAGUAUUUAGUUG [g2:g27:cont:t1G]	0.399 ± 0.047	0.0371 ± 0.0065
UCGACGAUCAGCUUGCAUAGUAUUUAGUUA	1.6 ± 0.047	0.0826 ± 0.017
UGGACCUACAGCCUGCAUAGUAUUUAGUUA	1.34 ± 0.048	0.0741 ± 0.013
UGACCUACAGCUUGCAUAGUAUUUAGUUA	1.57 ± 0.061	0.0842 ± 0.016
AGGACCUACAGGUUGGAUAGUAUUUAGUUA	1.24 ± 0.079	0.0408 ± 0.0067

Sequence	pre-steady-state target cleavage rate [1]	pre-steady-state target cleavage rate [2]
UCCUGGCACAGCUUGCAUAGUAUUUAGUUA	0.456 ± 0.081	0.0452 ± 0.011
UCGAGCUACAGCUUGCAUAGUAUUUAGUAA	1.08 ± 0.082	0.0348 ± 0.0066
UCGACCUACAGCUUCGAUAGUAUUUAGUUA	0.911 ± 0.058	0.00251 ± 0.0018
UCCAACUACAGCUUGCAUAGUAUUUAGUUA	0.646 ± 0.038	0.0478 ± 0.0076
UCCACCAACUGCUUGCAUAGUAUUUAGUUA	0.828 ± 0.036	0.0532 ± 0.0097
UCGACCUACAGCUUGCAUAGUAUUUAGUAA	1.15 ± 0.061	0.0683 ± 0.014
UCCUCCUACACCUUGCAAAGUAUUUAGUUA	0.831 ± 0.043	0.0328 ± 0.0065
UCCUCCUACAGCUUGCAUAGUAUUUACUUA	0.383 ± 0.042	0.0348 ± 0.0074
UCCUGGAAGAGCUUGCAUAGUAUUUACAAA	0.0945 ± 0.02	–
UCCUGGAUGAGCUUGCAUAGUAAUUAGAAA	0.0194 ± 0.0086	–
UCCUGCAACAGCUUGCAUAGAAUUUAGUUA	0.492 ± 0.048	0.0261 ± 0.0079
UCCUGGAAACAGCUUGCAUAGUAUUUAGUUA	1.34 ± 0.051	0.0675 ± 0.012
UCGACCUACAGCUUGGUUAGUAUUUAGUUA	1.42 ± 0.058	0.00908 ± 0.0026
UCGUCCUACAGCUUGCAUAGUAUUUAGUUA	1.42 ± 0.041	0.0638 ± 0.0093
UCCUGCUACAGCUUGGUUAGUAUUUUCAAA	0.00524 ± 0.0039	–
UCCUCGUACAGCUUGCAUAGUAAUUAGUUA	0.952 ± 0.032	0.029 ± 0.007
UCCUCCUACAGCUUGCAUAGUAUUUUAGUUA	1.04 ± 0.044	0.0227 ± 0.0055
UCCUGGAUCAGCUUGCAUAGUAUUUAGUAA	0.96 ± 0.047	0.0287 ± 0.0064
UCCUGGAUGAGCAAGCAUAGUAUUUAGUAA	0.0379 ± 0.01	–
